Assay [1] is described as follows: SK-BR-3 cell growth inhibitors, pilot screen, 24 h, human (AID 572;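 active = viability at or below 10% of carrier control in both of two separate runs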;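 also: compound exposure lasted between 18 and 24 h rather than exactly 24 h; 100% = carrier-treated control wells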). Conditions: SK-BR-3 viability, CellTiter-Glo luminescence, at 10 µM, stronger effect = lower value. Background: Cellular ATP, detected with luciferase, serves as a proxy for viable cell number.
A short description of assay [2]: HUVEC growth inhibition – cell-based, human, primary screen (AID 575;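 active = viability at or below 30% in both replicate assays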;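 also: 100% = median of untreated cell wells with 0.1% DMSO on each plate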). To be noted: HUVEC proliferation, CellTiter-Glo luminescence, 72 h; at 10 µM; stronger effect = lower value.
Assay [3] can be described thus: growth inhibitors of H69AR lung tumor, primary screen, human, duplicate replicates (AID 580;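 active = viability at or under a set limit in both replicates, limit being median viability minus 3 SD, cut at about 48% in these data, passing the limit was not always enough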;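 also: 100% = mean luminescence of untreated wells and 0% = no signal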). Conditions: H69AR lung tumor cells viability, ATP luminescence, 72 h; at 10 µM; stronger effect = lower value.
Assay [4] can be described thus: reversal of MRP1-mediated doxorubicin resistance, pilot screen, H69AR cells, doxorubicin co-treatment (AID 601). To be noted: CellTiter-Glo, 72 h, at 10 µM; for differential viability (reversal): stronger effect = higher value.
Assay [5] is described as follows: 384-well plate pilot, post-Golgi transport modulator project, inhibition of yeast transport mutant growth (AID 636; in the data active = inhibition above about 31%). To be noted: absorbance 615 nm, about 18 h, stronger effect = higher value.
A short description of assay [6]: growth suppression of yeast trafficking mutant, preliminary HTS, modulators of trafficking downstream of Golgi apparatus project, 1536-format plate, OD 615 nm (AID 637; in the data active = inhibition above about 30%). Conditions: yeast transport mutant growth, absorbance 615 nm, 18 h; stronger effect = higher value.
The nature of assay [7]: reducers of endogenous Her2 protein level, primary screen, SKBR3 breast tumor cells, AlphaScreen, ATP viability (AID 461;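 active = Her2 level under about 52% in both replicate screens, with viability over 70% of control, limit read from the data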;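 as to Her2 level: lower value means less Her2 protein in the cells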;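 as to viability: percent of carrier control wells set as 100% viability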). To be noted: 18-24 h, measured here: SKBR3 viability, ATP luminescence, at 10 µM. For orientation: Bead proximity is the source of the signal in Alpha formats.
The target of assay [8] is Receptor tyrosine-protein kinase erbB-2 (Homo sapiens) (UniProt P04626). The assay is described as above. Conditions: 18-24 h, at 10 µM, stronger effect = lower value.
Sequence of Receptor tyrosine-protein kinase erbB-2 (Homo sapiens) (P04626 whole entry, looked up): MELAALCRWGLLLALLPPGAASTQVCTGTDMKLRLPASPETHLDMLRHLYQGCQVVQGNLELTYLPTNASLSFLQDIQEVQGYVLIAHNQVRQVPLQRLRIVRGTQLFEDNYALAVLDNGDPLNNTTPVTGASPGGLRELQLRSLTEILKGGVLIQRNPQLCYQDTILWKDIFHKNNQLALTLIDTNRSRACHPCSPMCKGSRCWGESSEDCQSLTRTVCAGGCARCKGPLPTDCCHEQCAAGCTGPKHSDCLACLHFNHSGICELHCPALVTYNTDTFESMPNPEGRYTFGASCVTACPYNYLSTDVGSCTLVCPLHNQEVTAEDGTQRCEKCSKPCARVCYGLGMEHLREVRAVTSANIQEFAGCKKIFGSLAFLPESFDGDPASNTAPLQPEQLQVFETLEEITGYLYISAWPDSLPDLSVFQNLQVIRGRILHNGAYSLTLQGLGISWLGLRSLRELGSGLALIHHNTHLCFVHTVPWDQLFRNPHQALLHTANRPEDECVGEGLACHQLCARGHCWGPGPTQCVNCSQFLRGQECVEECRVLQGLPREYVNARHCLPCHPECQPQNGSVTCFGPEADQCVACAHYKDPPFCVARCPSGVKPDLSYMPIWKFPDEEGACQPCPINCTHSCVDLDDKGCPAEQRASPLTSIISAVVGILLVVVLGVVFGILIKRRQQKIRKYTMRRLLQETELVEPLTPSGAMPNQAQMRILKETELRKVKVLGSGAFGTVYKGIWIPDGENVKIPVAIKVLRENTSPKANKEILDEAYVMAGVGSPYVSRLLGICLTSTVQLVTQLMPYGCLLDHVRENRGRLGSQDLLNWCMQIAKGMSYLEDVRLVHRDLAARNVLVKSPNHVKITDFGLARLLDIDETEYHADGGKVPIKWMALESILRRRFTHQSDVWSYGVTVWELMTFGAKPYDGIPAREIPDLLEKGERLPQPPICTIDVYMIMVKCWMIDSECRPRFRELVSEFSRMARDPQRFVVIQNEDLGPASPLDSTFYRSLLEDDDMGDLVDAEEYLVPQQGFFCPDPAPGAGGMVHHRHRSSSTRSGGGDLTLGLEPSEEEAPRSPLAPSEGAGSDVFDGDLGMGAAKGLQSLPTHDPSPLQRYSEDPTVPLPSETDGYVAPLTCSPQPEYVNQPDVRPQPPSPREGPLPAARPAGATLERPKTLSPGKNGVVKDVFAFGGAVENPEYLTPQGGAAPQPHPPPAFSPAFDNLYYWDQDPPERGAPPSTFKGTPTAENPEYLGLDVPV
Assay [9] can be described thus: OD615 S. cerevisiae growth inhibition, permissive medium, pilot counter-assay, permissive growth control for S. cerevisiae lifespan shortening project (AID 705;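 active = growth inhibition above 25% in both replicates, a cutoff set 3 SD above the mean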). To be noted: OD615, 24 h, at 10 µM, stronger effect = higher value.
The nature of assay [10]: Restrictive medium S. cerevisiae growth inhibition, OD615, pilot screen of yeast lifespan reduction project, restrictive growth control (AID 706;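 active = growth inhibition above a set limit, 3 SD over mean compound inhibition, in both replicates, cut at about 43% in these data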;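 also: modified DeaD lifespan yeast strain shifted to restrictive glucose medium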). Conditions: OD615, 48 h, at 10 µM, stronger effect = higher value.
A short description of assay [11]: viability gain of MRP-1-high H69AR cells under doxorubicin, pilot screen, MRP-1 activator project, CellTiter-Glo, duplicate (AID 807;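 active = viability increase at or above a cutoff of the median across tested compounds plus 3 SD, cut at about 8.5% in these data, passing the limit was not always enough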;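 also: compound pretreatment 18-22 h then 72 h combined with doxorubicin; 0% = doxorubicin alone and 100% = vehicle without doxorubicin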). Conditions: H69AR viability with doxorubicin, CellTiter-Glo luminescence; at 10 µM; stronger effect = higher value.
The nature of assay [12]: growth suppression of beta-catenin knockout HCT116, pilot screen, human colon tumor cells (AID 823;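 active = cell viability at or below a set limit in both duplicate runs, the limit being the all-compound median minus 4 SD, cut at about 23% in these data, passing the limit was not always enough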;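 also: 0% = wells killed by 20 µM Hyamine and 100% = untreated DMSO cell wells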). To be noted: CellTiter-Glo, 60 h, at 10 µM, stronger effect = lower value.
Assay [13] can be described thus: growth suppression of PTEN-deleted HCT116, pilot screen, cell-based, HCT116 clonal line, CellTiter-Glo (AID 824;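 active = viability at or below 27.92% in each of two runs, the all-compound median minus 4 SD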;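 also: 0% = 20 µM Hyamine control and 100% = vehicle cell control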). Conditions: 60 h, at 10 µM, stronger effect = lower value.
Assay [14] can be described thus: inhibitors of the yeast RAM network, pilot screen, dse1pr::URA3 reporter, 5-FOA selection (AID 869;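 active = inhibition over a set limit, the all-compound mean plus 3 SD, in both replicate runs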;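 also: 0% = DMSO wells with no growth and 100% = 10 µM 1-NA-PP1 with full growth; RAM network block rescues cells from 5-FOA so hits raise OD615 growth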). Conditions: S. cerevisiae dse1pr::URA3 5-FOA growth, OD615, 2 d; at 10 µM; stronger effect = higher value; strain carries analog-sensitive mutant Cbk1 kinase.
Setting [15] is: H69AR cells + 2 uM doxorubicin, measured here: viability with 2 uM doxorubicin, stronger effect = lower value.
Setting [16] is: H69AR cells, compound alone cytotoxicity.

Results filed as inconclusive are left out. Activity calls are given as the source filed them.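 The calls were made as follows, unless noted: active = viability loss from added drug above about 55%, and viability with drug at most 40%, in both replicates (limit read from the data, passing the limit was not always enough); inconclusive = both conditions met in only one replicate; inactive = neither replicate meets both conditions.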

The term viability denotes a read-out of living cells in per cent, often relative to untreated cells. By inhibition is commonly meant the relative decrease from the control value, in per cent.

On to `COCCCn1nnnc1SCC(=O)Nc1nc(C)c(C)s1`, for which the viability in assay [1] is 109% (inactive); in [2], 89.2% (inactive); in assay [3] it was 88.1% (inactive); in [4] (setting [15]) it was 85.6%; in assay [4] (setting [16]), 88.1%. For the same molecule, in assay [4] (H69AR cells + 2 uM doxorubicin), the differential viability (reversal) is 2.5% (inactive). Further, the inhibition was -2.88% (inactive) in assay [5] and 1.13% (inactive) in assay [6].
Regarding `COc1cc2nc(SCC(=O)NC3CC3)n(CCC3=CCCCC3)c(=O)c2cc1OC`, the viability in [7] was 102%; in [1], 102% (inactive); in assay [3] it was 74.5% (inactive); in assay [4] (setting [15]), 65.1%; in [4] (setting [16]), 74.5%. In assay [8], the Her2 level was 107% (inactive). The differential viability (reversal) in assay [4] (H69AR cells + 2 uM doxorubicin) is 9.46% (inactive). Also, the inhibition in [5] was -2.11% (inactive); in assay [6], -4.33% (inactive).
Take `CCCCC[C@H](O)/C=C/C1=C(CCCCCCC(=O)O)C(=O)CC1`: the viability was 109% (inactive) in assay [1]; 75.2% (inactive) in [2]; 92.5% (inactive) in assay [3]; 102% in assay [4] (setting [15]); 92.5% in assay [4] (setting [16]). Moreover, in [4] (H69AR cells + 2 uM doxorubicin), the differential viability (reversal) was -9.49% (inactive). In addition, the inhibition in assay [5] was -0.26% (inactive); in [6], -1.17% (inactive).
For the molecule `CCOC(=O)C1=C(N)c2ccccc2CC1C(C)C` (configuration not stated), the viability in assay [7] is 85.5%; in assay [1] it was 85.5% (inactive); in assay [3] it was 72% (inactive); in [4] (setting [15]) it was 76.1%; in [4] (setting [16]) it was 72%. Moreover, the Her2 level in assay [8] was 78% (inactive). In assay [4] (H69AR cells + 2 uM doxorubicin), the differential viability (reversal) was -4.15% (inactive). Further, the inhibition in [5] was -5.34% (inactive); in [6], -1.9% (inactive).
Turning to `CN(C)CCCN1c2ccccc2Sc2ccccc21`, the viability in [1] is 66.5% (inactive); in assay [2], 74.2% (inactive); in [3], 74.7% (inactive); in assay [4] (setting [15]) it was 83%; in [4] (setting [16]) it was 74.7%. The differential viability (reversal) in assay [4] (H69AR cells + 2 uM doxorubicin) was -8.33% (inactive).
Regarding `CCN(CCCCOC(=O)c1ccc(OC)c(OC)c1)C(C)Cc1ccc(OC)cc1` (configuration not stated), the viability in assay [1] was 88% (inactive); in assay [2], 64.4% (inactive); in assay [3] it was 78.9% (inactive); in [4] (setting [15]), 72.8%; in [4] (setting [16]), 78.9%. Moreover, the differential viability (reversal) in assay [4] (H69AR cells + 2 uM doxorubicin) is 6.16% (inactive).
For the molecule `c1ccc(-c2oc3ncnc(NCCN4CCOCC4)c3c2-c2ccccc2)cc1`, the viability is 90% (inactive) in assay [1]; 58.8% (inactive) in assay [2]; 73.3% (inactive) in [3]; 32.9% in assay [4] (setting [15]); 73.3% in [4] (setting [16]). Besides, in assay [4] (H69AR cells + 2 uM doxorubicin), the differential viability (reversal) was 40.4% (inactive). Also, the inhibition in [5] was -0.52% (inactive); in assay [6] it was -4.1% (inactive).
For the molecule `COC(=O)c1ccc2c(=O)n(NC(C)=O)c(=S)[nH]c2c1`, the viability in assay [1] was 93% (inactive); in assay [2] it was 109% (inactive); in [3] it was 93.7% (inactive); in [4] (setting [15]), 83%; in assay [4] (setting [16]) it was 93.7%. Besides, in [4] (H69AR cells + 2 uM doxorubicin), the differential viability (reversal) is 10.7% (inactive). The inhibition in assay [5] is -6.67% (inactive); in assay [6], 3.09% (inactive).
Regarding `CC1=C(C(=O)OCC(C)C)C(c2cc3c(cc2Br)OCO3)NC(=O)N1C` (configuration not stated), the viability in assay [7] was 99%; in assay [1] it was 99% (inactive); in assay [3], 88.9% (inactive); in assay [4] (setting [15]), 101%; in [4] (setting [16]), 88.9%; in assay [12], 81.2% (inactive). Moreover, in assay [13], the viability is 68.4% (inactive). The Her2 level in assay [8] was 75% (inactive). The differential viability (reversal) in assay [4] (H69AR cells + 2 uM doxorubicin) is -12.5% (inactive). Further, the inhibition in assay [5] is -1.82% (inactive); in [6], -3.83% (inactive); in assay [14] it was -0.395% (inactive). In addition, the growth inhibition in assay [9] was 0.885% (inactive); in [10], -13.9% (inactive). In addition, in assay [11], the viability increase is -2.54% (inactive).
Regarding `N#CC1=C(N)N(c2ccc(Oc3ccccc3)cc2)C(=O)C1`, the viability in assay [1] was 130% (inactive); in assay [2], 106% (inactive); in assay [3], 90.2% (inactive); in assay [4] (setting [15]), 82%; in assay [4] (setting [16]), 90.2%. For the same molecule, the differential viability (reversal) in assay [4] (H69AR cells + 2 uM doxorubicin) was 8.2% (inactive). Further, the inhibition is -5.62% (inactive) in [5] and 0.48% (inactive) in assay [6].
Take `O=C(CCCCCn1c(=S)[nH]c2cc3c(cc2c1=O)OCO3)N1CCN(Cc2ccccc2)CC1`: the viability was 83% in [7], 83% (inactive) in assay [1], 55.3% in [4] (setting [15]) and 62.7% in assay [4] (setting [16]). Moreover, the Her2 level in assay [8] is 77.5% (inactive). In addition, the differential viability (reversal) in assay [4] (H69AR cells + 2 uM doxorubicin) was 7.46% (inactive). Besides, the inhibition was -4.73% (inactive) in assay [5] and -0.66% (inactive) in [6].
Take `CC(=Nc1cccc(O)c1)c1sc2ccccc2c1O`: the viability in assay [7] was 103%; in assay [1], 103% (inactive); in assay [4] (setting [15]), 92.5%; in [4] (setting [16]), 54.5%. In addition, the Her2 level in assay [8] is 71.5% (inactive). In addition, the differential viability (reversal) in [4] (H69AR cells + 2 uM doxorubicin) was -38.1% (inactive). Moreover, the inhibition in assay [5] is -5.79% (inactive); in assay [6] it was -3.33% (inactive).
As for `CCOc1ccc2nc(NC(=O)CSc3nc4ccccc4c(=O)n3Cc3ccco3)sc2c1`, the viability is 82.5% in [7]; 82.5% (inactive) in [1]; 45.2% (active) in [3]; 45.4% in [4] (setting [15]); 45.2% in [4] (setting [16]). Further, the Her2 level in [8] was 84% (inactive). The differential viability (reversal) in [4] (H69AR cells + 2 uM doxorubicin) was -0.105% (inactive). Further, the inhibition in assay [5] was -5.95% (inactive); in assay [6], -1.97% (inactive).
Consider `Cc1cc(C)c2c(=O)[nH]c(=O)n(Cc3ccccc3)c2n1`, for which the viability was 64% in assay [7]; 81.7% (inactive) in [2]; 95.7% (inactive) in assay [3]; 84.8% in [4] (setting [15]); 95.7% in assay [4] (setting [16]). The Her2 level in assay [8] was 75.5% (inactive). For the same molecule, the differential viability (reversal) in [4] (H69AR cells + 2 uM doxorubicin) was 10.9% (inactive). Besides, the inhibition in [5] was -5.26% (inactive); in assay [6], 6.55% (inactive).
In the case of `Nc1nc(N2CCN(C/C=C/c3ccccc3)CC2)nc2ccccc12`, the viability in assay [7] was 80.5%; in assay [1], 80.5% (inactive); in [3] it was 92% (inactive); in assay [4] (setting [15]), 86.1%; in assay [4] (setting [16]), 92%. Further, the Her2 level in assay [8] is 98.5% (inactive). In addition, the differential viability (reversal) in assay [4] (H69AR cells + 2 uM doxorubicin) was 5.93% (inactive). Moreover, the inhibition in [5] is -5.07% (inactive); in assay [6], -2.13% (inactive).
On to `O=C(CSc1nnc(-c2ccccc2)o1)NC1CCCCC1`, for which the viability is 75% (inactive) in assay [1]; 105% (inactive) in [2]; 98.5% (inactive) in [3]; 83.9% in assay [4] (setting [15]); 98.5% in assay [4] (setting [16]). For the same molecule, the differential viability (reversal) in assay [4] (H69AR cells + 2 uM doxorubicin) was 14.7% (inactive). Also, the values for the inhibition in assay [5] and in assay [6] were -7.12% (inactive) and 3.55% (inactive), respectively.
As for `Cc1ccc2nc(C(F)(F)F)c(C#N)c(N)c2c1`, the viability in assay [1] was 50% (inactive); in assay [2], 78.9% (inactive); in [3], 71.3% (inactive); in assay [4] (setting [15]), 115%; in assay [4] (setting [16]), 71.3%. In assay [4] (H69AR cells + 2 uM doxorubicin), the differential viability (reversal) was -43.8% (inactive). Moreover, the inhibition in assay [5] is -4.38% (inactive); in [6], 6.55% (inactive).
As for `COc1ccc(-c2nnnn2C)cc1S(=O)(=O)NCc1ccccc1`, the viability is 93.5% (inactive) in [1]; 117% (inactive) in assay [2]; 95.7% (inactive) in assay [3]; 91.1% in assay [4] (setting [15]); 95.7% in assay [4] (setting [16]). Further, in [4] (H69AR cells + 2 uM doxorubicin), the differential viability (reversal) was 4.64% (inactive). For the same molecule, the inhibition in assay [5] is -0.26% (inactive); in assay [6], -2.17% (inactive).

The record behind these values is PubChem BioAssay.
